Drawing on PubChem BioAssay (Tox21), this text covers Potency and outcome for 26 molecules.

Each structure is given as a SMILES string. Values joined by “and” are separate entries in the source; they are usually repeats but may differ in a detail not shown here. Equal values may be shown once. Results filed as inconclusive are left out. Active and inactive are the calls of the source. Unless noted, the call rests on the fitted dose curve.

A short description of test [1]: qHTS assay to identify small molecule agonists of the sonic hedgehog signaling (Shh) pathway (AID 1259368).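 Further: NIH/3T3-derived 3T3Gli1-Luc cells carrying a stable Gli1-driven firefly luciferase reporter; series mostly up to about 92 µM; nearly all actives have a fitted effect of over 15% in size.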 The method, boiled down: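 Cells of a mouse NIH/3T3 clone stably expressing luciferase under the Gli1 transcriptional response element are exposed to test chemicals for 24 hr at 37 C. Pathway activation is detected as a rise in luminescence.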
The nature of test [2]: qHTS assay to identify small molecule agonists of the androgen receptor (AR) signaling pathway in the presence of an antagonist - cell viability counter screen (AID 1259379; active means well fitted curve in the direction sought with a large enough effect in the repeat runs; an effect the other way counts as inactive or inconclusive; further: nearly all actives have a fitted effect of over 25% in size; further: potency means the concentration at half of the fitted maximal effect). The method, boiled down: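 Cytotoxicity is assessed by CellTiter-Fluor in MDA-kb2 cells carrying an MMTV-driven luciferase reporter. Cells receive 3.0uM nilutamide plus compounds at 15 concentrations and incubate 16 hr at 37C without CO2 before fluorescence reading.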

Test [3] is described as follows: qHTS assay to identify small molecule agonists of the estrogen receptor beta (ER-beta) signaling pathway - cell viability counter screen (AID 1259380; active means well fitted curve in the direction sought with a large enough effect in the repeat runs; an effect the other way counts as inactive or inconclusive; further: nearly all actives have a fitted effect of over 30% in size; further: potency means the concentration at half of the fitted maximal effect). In short, it runs like this: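 Cytotoxicity is measured in parallel with the reporter screen: after 16 hr compound exposure at 37C and a 2 hr LiveBLAzer step, CellTiter-Glo is added to the same ER-beta-UAS-bla HEK293T wells and luminescence read after 30 min.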

Test [4] can be described thus: qHTS assay to identify small molecule antagonists of the estrogen receptor beta (ER-beta) signaling pathway - cell viability counter screen (AID 1259382; active means well fitted curve in the direction sought with a large enough effect in the repeat runs; an effect the other way counts as inactive or inconclusive; further: nearly all actives have a fitted effect of over 55% in size; further: potency means the concentration at half of the fitted maximal effect). The method, boiled down: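 Cytotoxicity counter screen multiplexed with the beta-lactamase antagonist assay: GripTite HEK293T ER-beta-bla cells were treated 16 hr with test chemicals in the presence of 1nM 17-beta-estradiol, and viability was measured by CellTiter-Glo.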

For test [5], the target named is Estrogen receptor (Homo sapiens) (UniProt P03372). Nature of the test: qHTS assay to identify small molecule agonists of the estrogen receptor alpha (ER-alpha) signaling pathway in the presence of an antagonist (AID 1259383). Further: top concentration of the series differs between compounds; nearly all actives have a fitted effect of over 15% in size. In short, it runs like this: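 Agonist-mode confirmation in the presence of the ER antagonist ICI-182,780 at 10.0nM final. Breast-derived VM7Luc4E2 reporter cells were exposed to compounds for 22hr, and ERE-driven luciferase was quantified by luminescence.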
Estrogen receptor (Homo sapiens), sequence (P03372 whole entry, looked up): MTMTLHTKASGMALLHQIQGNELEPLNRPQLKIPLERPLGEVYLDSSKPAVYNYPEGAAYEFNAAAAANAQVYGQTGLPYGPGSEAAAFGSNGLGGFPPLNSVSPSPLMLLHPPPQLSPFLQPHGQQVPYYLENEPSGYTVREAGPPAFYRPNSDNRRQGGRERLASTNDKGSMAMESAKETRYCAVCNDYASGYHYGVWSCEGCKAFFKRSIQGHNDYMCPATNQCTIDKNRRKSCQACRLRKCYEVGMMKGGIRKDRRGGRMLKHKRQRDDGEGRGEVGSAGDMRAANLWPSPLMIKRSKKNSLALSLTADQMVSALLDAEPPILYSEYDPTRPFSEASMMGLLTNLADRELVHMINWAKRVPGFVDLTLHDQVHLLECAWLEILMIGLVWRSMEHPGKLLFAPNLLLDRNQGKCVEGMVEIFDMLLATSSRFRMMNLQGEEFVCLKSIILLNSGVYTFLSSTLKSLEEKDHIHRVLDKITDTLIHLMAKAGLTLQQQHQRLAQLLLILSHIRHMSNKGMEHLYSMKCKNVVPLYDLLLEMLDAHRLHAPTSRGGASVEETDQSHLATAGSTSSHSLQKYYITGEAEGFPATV
(In general: In qHTS, concentration-response curves come from the screen itself.)

Test [6] in a line: qHTS assay to identify small molecule agonists or antagonists of the thyroid stimulating hormone receptor (TSHR) signaling pathway - wild type cell line counter screen (AID 1259384). In short, it runs like this: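 Wild-type Hek293 cells, 800/well, 18 h at 37C, then compound with Ro20-1724 for 30 min RT. cAMP by HTRF (cAMP-d2/anti-cAMP cryptate), 1 h RT, fluorescence read. 15 concentrations, triplicates.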

For test [7], the target named is Estrogen receptor beta (Homo sapiens) (UniProt Q92731). In words: qHTS assay to identify small molecule agonists of the estrogen receptor beta (ER-beta) signaling pathway (AID 1259377; active means well fitted activation curve with a large enough effect in the signal ratio in the repeat runs, not every such curve was filed as active; the % refers to the signal ratio). In short, it runs like this:
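In HEK293T cells bearing a UAS-beta-lactamase reporter under ER-beta control, DMSO-delivered compounds were incubated for 16 hr at 37C. Activity was detected as fluorescence 2 hours after LiveBLAzer B/G FRET substrate addition.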

The target in test [8] is Androgen receptor (Homo sapiens) (UniProt P10275). In words: qHTS assay to identify small molecule agonists of the androgen receptor (AR) signaling pathway in the presence of an antagonist (AID 1259381). Further: nearly all actives have a fitted effect of over 15% in size. Further: potency means the concentration at half of the fitted maximal effect. In short, it runs like this:
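Agonist-mode confirmation screen: human MDA-kb2 cells stably expressing luciferase under an MMTV promoter bearing AR and GR response elements, co-treated with 3.0uM nilutamide (final). Luminescence measured after 16hr compound incubation.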

The target of test [9] is Estrogen receptor beta (Homo sapiens) (UniProt Q92731). In words: qHTS assay to identify small molecule antagonists of the estrogen receptor beta (ER-beta) signaling pathway (AID 1259378; active means well fitted inhibition curve with a large enough effect in the signal ratio in the repeat runs, not every such curve was filed as active; the % refers to the signal ratio; further: potency means the concentration at half of the fitted maximal effect). In short, it runs like this:
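ER-beta-UAS-bla HEK293T cells in 2% charcoal-stripped FBS medium treated with compound plus 1nM final 17-beta-estradiol for 16 hr at 37C. Beta-lactamase reporter read by FRET substrate fluorescence after 2 hours at room temperature.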

The nature of test [10]: qHTS assay to identify small molecule antagonists of the sonic hedgehog signaling (Shh) pathway (AID 1259369). Further: potency means the concentration at half of the fitted maximal effect; nearly all actives have a fitted effect of over 45% in size. In short, it runs like this:
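Cells are plated and held 4hr at 37 C, compounds (DMSO) are pinned in, conditioned medium is added to stimulate the pathway, and after 24hr luciferase reagent is added for 30min before luminescence is read.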

Androgen receptor (Homo sapiens), sequence (P10275 whole entry, looked up): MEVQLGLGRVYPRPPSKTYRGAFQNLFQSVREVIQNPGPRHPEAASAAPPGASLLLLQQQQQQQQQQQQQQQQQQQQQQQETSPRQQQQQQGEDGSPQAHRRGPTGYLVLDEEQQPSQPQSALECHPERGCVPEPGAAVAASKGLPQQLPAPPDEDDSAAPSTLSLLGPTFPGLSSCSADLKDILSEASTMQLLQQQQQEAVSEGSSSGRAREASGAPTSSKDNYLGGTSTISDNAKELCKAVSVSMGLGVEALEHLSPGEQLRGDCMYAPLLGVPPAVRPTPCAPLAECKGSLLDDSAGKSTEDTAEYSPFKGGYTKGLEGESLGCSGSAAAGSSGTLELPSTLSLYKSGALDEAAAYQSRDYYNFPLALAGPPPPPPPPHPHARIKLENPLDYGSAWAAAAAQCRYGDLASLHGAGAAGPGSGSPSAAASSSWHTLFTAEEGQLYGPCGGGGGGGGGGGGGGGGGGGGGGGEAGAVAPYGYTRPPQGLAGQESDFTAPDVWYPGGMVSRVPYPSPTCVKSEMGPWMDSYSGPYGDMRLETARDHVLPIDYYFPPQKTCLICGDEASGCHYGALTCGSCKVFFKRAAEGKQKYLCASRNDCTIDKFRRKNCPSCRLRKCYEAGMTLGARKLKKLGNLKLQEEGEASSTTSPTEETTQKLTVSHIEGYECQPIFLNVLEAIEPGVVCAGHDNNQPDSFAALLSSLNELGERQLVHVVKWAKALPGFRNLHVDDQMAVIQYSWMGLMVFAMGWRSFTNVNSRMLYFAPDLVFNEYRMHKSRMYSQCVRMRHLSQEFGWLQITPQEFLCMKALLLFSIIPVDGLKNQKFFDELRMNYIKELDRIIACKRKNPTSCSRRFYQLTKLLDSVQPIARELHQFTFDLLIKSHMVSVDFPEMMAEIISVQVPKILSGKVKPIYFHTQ
Estrogen receptor beta (Homo sapiens), sequence (Q92731 whole entry, looked up): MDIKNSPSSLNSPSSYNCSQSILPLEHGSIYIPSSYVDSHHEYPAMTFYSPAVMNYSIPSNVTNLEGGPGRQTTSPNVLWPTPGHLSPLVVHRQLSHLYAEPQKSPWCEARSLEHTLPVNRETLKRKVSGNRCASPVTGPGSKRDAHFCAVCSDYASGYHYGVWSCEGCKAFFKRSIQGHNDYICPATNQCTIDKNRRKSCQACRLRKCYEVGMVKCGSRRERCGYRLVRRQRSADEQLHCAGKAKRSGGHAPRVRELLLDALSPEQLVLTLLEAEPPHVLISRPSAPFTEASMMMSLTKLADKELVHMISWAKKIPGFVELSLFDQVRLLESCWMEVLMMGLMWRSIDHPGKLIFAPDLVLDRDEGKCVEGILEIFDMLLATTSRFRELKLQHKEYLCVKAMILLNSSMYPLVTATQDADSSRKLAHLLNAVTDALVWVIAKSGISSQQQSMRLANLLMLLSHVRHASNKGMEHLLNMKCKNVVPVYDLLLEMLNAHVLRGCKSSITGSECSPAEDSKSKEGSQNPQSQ

In the case of `CC(C)(OO)c1ccccc1`, the Potency entry in test [1], in test [2], in test [3], in [4] and in test [5] was “inactive” in each case. Besides, the call in [6] was inactive.

For the molecule `Nc1ccc(N=Nc2ccc(-c3ccc(N=Nc4c(S(=O)(=O)O)cc5cc(S(=O)(=O)O)c(N=Nc6ccccc6)c(O)c5c4N)cc3)cc2)c(N)c1`, the Potency entry in test [1], in test [7], in test [4] and in test [5] was “inactive” each time. The Potency in test [2] is 17.6 µM (active).

Regarding `COC(=O)C(C)N(C(=O)Cc1ccccc1)c1c(C)cccc1C` (stereo not given), the Potency entry in test [1], in test [8] and in test [5] was “inactive” each time. For the same molecule, the Potency in test [3] is 61.1 µM (active). Also, the molecule was called inactive in test [6].

Take `CN1C(=O)C(O)N=C(c2ccccc2)c2cc(Cl)ccc21` (stereo not given): the Potency result in test [1], in test [7], in test [2], in test [3], in [4] and in [5] was “inactive” in each case.

Take `CCCN(CCC)c1c([N+](=O)[O-])cc(S(C)(=O)=O)cc1[N+](=O)[O-]`: the Potency entry in test [1], in test [7], in [2], in test [3], in test [4] and in [5] was “inactive” each time.

On to `O=C(O)C(F)(F)C(F)(F)C(F)(F)C(F)(F)C(F)(F)C(F)(F)C(F)(F)C(F)(F)C(F)(F)F`, for which the Potency result in test [1], in test [2], in test [4] and in test [5] was “inactive” in each case. The Potency in test [3] was 10.9 µM (active). The molecule was called inactive in test [6].

Turning to `CCOP(=O)(OCC)O/C(=C/Cl)c1ccc(Cl)cc1Cl`, the Potency result in test [1], in [3], in [4] and in [5] was “inactive” in each case. The molecule was called inactive in [6].

Regarding `O=[N+]([O-])c1cc(C(F)(F)F)cc([N+](=O)[O-])c1Cl`, the Potency result in test [1] and in test [5] was “inactive” each time. Further, the Potency in test [3] is 54.7 µM (active). In test [6], the molecule was classed as inactive.

As to `CCOP(=S)(OCC)SCn1nnc2ccccc2c1=O`, the Potency result in test [1], in test [7], in test [3], in [4] and in test [5] was “inactive” in each case. Also, in test [9], the Potency is 68.6 µM (active). Besides, the result in test [6] was inactive.

As for `O=[N+]([O-])c1ccc(F)c([N+](=O)[O-])c1`, the Potency result in test [1], in test [7], in test [3], in test [4] and in test [5] was “inactive” throughout. Further, in test [2], the Potency is 27.6 µM (active).

For the molecule `C(=NC1CCCCC1)=NC1CCCCC1`, the Potency result in test [1], in test [7], in test [3], in [4] and in [5] was “inactive” in each case. Further, the Potency in test [2] is 2.45 µM (active) and 4.86 µM (active). In addition, in [6], the outcome was inactive.

Take `CC(O)(CS(=O)(=O)c1ccc(F)cc1)C(=O)Nc1ccc(C#N)c(C(F)(F)F)c1` (stereo not given): the Potency entry in test [1], in [7], in test [2] and in test [5] was “inactive” in each case. The Potency was 31.8 µM (active) in test [3] and 28.3 µM (active) in test [4].

Take `CN1C[C@H](CNC(=O)OCc2ccccc2)C[C@@H]2c3cccc4c3c(cn4C)C[C@H]21`: the Potency result in test [1], in test [7] and in test [5] was “inactive” in each case. The outcome in test [6] was inactive.

For the molecule `CC(c1ccc(O)cc1)(c1ccc(O)cc1)c1ccc(O)cc1`, the Potency result in test [1] and in [5] was “inactive” each time.

As for `CS/C(C)=N/OC(=O)N(C)SN(C)C(=O)O/N=C(\C)SC`, the Potency result in test [1], in test [7], in test [8], in test [4] and in test [5] was “inactive” each time.

As to `CCOC(=O)[C@]1(c2ccccc2)Oc2ccccc2[C@@H]1N`, the Potency entry in [1], in test [7] and in test [4] was “inactive” each time. Moreover, the molecule was called inactive in test [6].

On to `C/C(=C\c1ccccc1)[N+](=O)[O-]`, for which the Potency entry in [1], in [8], in test [4] and in test [5] was “inactive” in each case. In test [2], the Potency was 24.3 µM (active). Besides, the result in test [6] was inactive.

On to `O=C(O)C1(c2ccc3c(c2)OC[C@H](Cc2ccc(-c4ccccc4)cc2)[C@H]3O)CCCC1`, for which the Potency result in test [1] was “inactive”. The Potency in test [3] is 27.3 µM (active). Besides, the molecule was classed as inactive in [6].

On to `Clc1cccc2ccccc12`, for which the Potency result in test [1], in [9], in [2], in test [3] and in test [4] was “inactive” in each case. The call in test [6] was inactive.

For `C=CC(=O)NCNC(=O)C=C`, the Potency entry in [1], in [2], in [4] and in test [5] was “inactive” each time. In addition, in test [8], the Potency was 48.6 µM (active). For the same molecule, in test [6], the result was inactive.

As for `O=S(=O)(Cl)c1ccccc1`, the Potency entry in [1], in [2], in test [3] and in test [4] was “inactive” in each case. Moreover, the molecule was classed as inactive in [6].

In the case of `COc1ccc(-c2ccccc2)cc1NNC(=O)OC(C)C`, the Potency result in [1], in [7], in [8] and in [5] was “inactive” in each case. Besides, the Potency in test [9] was 63.7 µM (active); in test [3] it was 35.8 µM (active).

For the molecule `O=C(CBr)OCc1ccccc1`, the Potency entry in test [1], in test [9], in test [2], in test [3], in test [4] and in [5] was “inactive” each time.

On to `Cc1ccc(-c2c(Cl)nc(C#N)n2S(=O)(=O)N(C)C)cc1`, for which the Potency in [10] was 7.69 µM (active); in test [2] it was 48.5 µM (active); in [4] it was 27.3 µM (active). The Potency entry in test [8] and in test [5] was “inactive” throughout.

`NC(=O)C(Cl)(Cl)Cl`: the Potency entry in test [1], in test [9], in [2], in test [3], in test [4] and in [5] was “inactive” throughout.

In the case of `Cc1c(F)c(F)c(COC(=O)C2C(/C=C(\Cl)C(F)(F)F)C2(C)C)c(F)c1F` (stereo not given), the Potency entry in [1], in test [7], in [9], in test [2], in test [4] and in test [5] was “inactive” each time. Moreover, the result in [6] was inactive.
